How the values were obtained:
Assay in all cases: DAPPL (digital affinity profiling via proximity ligation, sequencing); 10 mM Tris-HCl pH 7.5, 50 mM NaCl, 1 mM DTT, 4% glycerol, room temperature, 30 min; GST-TFs on glutathione beads, 16-mer random dsDNA library, 0.1% formaldehyde crosslink after washing; high values mean tight binding
[1] = molecular target: T1, FEV (Homo sapiens, UniProt Q99581 1-238); settings: protein: recombinant; tags: N-terminal GST; dsDNA, one strand shown
T1 sequence: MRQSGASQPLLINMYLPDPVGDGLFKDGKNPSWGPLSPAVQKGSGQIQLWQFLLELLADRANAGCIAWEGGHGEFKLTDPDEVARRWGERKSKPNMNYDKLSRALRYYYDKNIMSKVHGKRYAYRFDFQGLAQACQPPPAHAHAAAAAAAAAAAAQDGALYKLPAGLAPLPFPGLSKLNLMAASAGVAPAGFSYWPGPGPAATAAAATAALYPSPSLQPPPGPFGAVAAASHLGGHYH
Procedure, shortened: (§1)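 The binding signal reported is, for every hexamer, its read frequency for a factor over its read frequency for the tag-only sample. Reads came from pools of yeast-expressed, GST-fused human transcription factors on glutathione beads, barcoded with DNA and mixed with that sample, which were incubated with 200 nmole of a random double-stranded 16-mer DNA library in Tris/NaCl/DTT/glycerol buffer at room temperature for 30 min. After washing, the pools were crosslinked with 0.1% formaldehyde, proximity-ligated with BsaI/T4 ligase for 1 h at 37 °C, PCR-amplified and sequenced on an Illumina NextSeq500.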

[2] = molecular target: ETV5 (Homo sapiens, UniProt P41161 1-510); settings: protein: recombinant; tags: N-terminal GST; dsDNA, one strand shown
ETV5, sequence (P41161 whole entry): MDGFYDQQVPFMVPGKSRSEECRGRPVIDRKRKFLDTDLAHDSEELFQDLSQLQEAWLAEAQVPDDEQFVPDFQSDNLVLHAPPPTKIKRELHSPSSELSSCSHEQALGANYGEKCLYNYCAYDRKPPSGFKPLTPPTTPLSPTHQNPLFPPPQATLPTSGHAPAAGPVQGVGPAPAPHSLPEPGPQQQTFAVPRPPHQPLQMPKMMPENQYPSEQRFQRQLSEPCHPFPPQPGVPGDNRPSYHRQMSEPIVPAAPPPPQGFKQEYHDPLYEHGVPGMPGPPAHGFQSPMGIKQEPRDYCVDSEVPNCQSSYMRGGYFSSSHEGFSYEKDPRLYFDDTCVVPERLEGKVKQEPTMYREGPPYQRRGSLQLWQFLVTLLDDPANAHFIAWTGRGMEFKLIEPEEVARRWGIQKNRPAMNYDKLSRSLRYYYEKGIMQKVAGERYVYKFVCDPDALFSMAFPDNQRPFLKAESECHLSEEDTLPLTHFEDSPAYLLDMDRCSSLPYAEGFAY
Procedure, shortened: as §1

[3] = molecular target: HSF1 (Homo sapiens, UniProt Q00613 1-529); settings: protein: recombinant; tags: N-terminal GST; chain copies: 3; dsDNA, one strand shown
HSF1, sequence (Q00613 whole entry): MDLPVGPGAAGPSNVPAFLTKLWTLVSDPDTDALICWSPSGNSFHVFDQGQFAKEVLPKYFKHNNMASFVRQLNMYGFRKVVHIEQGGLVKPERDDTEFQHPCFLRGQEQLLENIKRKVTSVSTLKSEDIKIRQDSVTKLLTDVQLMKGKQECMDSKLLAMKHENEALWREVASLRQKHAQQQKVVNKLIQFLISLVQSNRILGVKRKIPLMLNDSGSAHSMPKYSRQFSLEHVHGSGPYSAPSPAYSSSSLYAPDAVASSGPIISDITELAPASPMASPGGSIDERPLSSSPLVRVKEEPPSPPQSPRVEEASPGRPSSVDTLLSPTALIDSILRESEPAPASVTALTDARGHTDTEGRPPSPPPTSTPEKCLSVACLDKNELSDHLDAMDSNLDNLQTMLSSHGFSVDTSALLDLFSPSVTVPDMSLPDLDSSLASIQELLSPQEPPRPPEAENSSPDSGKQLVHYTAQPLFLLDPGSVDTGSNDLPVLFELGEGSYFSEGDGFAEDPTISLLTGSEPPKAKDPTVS
Procedure, shortened: as §1

[4] = molecular target: T2, SPIC (Homo sapiens, UniProt Q8N5J4 1-248); settings: protein: recombinant; tags: N-terminal GST; dsDNA, one strand shown
T2 sequence: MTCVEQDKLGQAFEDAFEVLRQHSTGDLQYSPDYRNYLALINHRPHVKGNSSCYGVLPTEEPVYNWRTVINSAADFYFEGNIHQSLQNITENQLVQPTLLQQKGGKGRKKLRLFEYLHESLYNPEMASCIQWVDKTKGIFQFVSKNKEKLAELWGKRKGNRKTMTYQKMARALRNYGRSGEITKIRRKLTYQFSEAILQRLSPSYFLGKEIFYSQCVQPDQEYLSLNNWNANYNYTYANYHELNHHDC
Procedure, shortened: as §1

[5] = molecular target: ELF4 (Homo sapiens, UniProt Q99607 1-663); settings: protein: recombinant; tags: N-terminal GST; dsDNA, one strand shown
ELF4, sequence (Q99607 whole entry): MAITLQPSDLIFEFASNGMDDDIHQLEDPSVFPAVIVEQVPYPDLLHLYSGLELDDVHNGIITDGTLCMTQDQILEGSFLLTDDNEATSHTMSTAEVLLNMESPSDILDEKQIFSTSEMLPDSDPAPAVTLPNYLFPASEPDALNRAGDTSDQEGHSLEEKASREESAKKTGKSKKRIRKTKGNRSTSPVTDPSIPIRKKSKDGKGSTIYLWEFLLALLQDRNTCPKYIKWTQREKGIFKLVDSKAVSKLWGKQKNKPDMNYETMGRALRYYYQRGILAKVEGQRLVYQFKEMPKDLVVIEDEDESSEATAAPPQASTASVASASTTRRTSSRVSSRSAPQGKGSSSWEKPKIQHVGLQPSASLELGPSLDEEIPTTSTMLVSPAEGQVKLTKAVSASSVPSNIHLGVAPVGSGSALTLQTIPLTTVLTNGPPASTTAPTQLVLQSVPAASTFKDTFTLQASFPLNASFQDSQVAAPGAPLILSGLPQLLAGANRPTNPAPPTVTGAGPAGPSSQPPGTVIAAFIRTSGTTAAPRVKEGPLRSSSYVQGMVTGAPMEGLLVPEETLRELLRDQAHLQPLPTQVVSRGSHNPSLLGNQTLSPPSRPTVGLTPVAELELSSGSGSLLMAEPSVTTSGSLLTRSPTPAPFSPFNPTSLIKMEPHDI
Procedure, shortened: as §1

[6] = molecular target: T3, ELK4 (Homo sapiens, UniProt P28324-2 1-405); settings: protein: recombinant; tags: N-terminal GST; dsDNA, one strand shown
T3 sequence: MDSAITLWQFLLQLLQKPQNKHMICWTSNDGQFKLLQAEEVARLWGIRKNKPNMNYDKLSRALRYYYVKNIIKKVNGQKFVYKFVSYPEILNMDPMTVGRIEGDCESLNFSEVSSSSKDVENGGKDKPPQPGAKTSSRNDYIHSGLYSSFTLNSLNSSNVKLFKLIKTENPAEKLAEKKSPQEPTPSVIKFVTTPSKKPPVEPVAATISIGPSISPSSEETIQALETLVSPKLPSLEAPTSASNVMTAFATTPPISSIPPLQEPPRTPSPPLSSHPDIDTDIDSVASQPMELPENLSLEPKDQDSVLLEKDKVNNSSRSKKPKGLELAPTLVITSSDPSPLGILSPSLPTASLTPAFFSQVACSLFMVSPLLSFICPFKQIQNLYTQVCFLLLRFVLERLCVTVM
Procedure, shortened: as §1

[7] = molecular target: T4, ETV2 (Homo sapiens, UniProt O00321 1-342); settings: protein: recombinant; tags: N-terminal GST; dsDNA, one strand shown
T4 sequence: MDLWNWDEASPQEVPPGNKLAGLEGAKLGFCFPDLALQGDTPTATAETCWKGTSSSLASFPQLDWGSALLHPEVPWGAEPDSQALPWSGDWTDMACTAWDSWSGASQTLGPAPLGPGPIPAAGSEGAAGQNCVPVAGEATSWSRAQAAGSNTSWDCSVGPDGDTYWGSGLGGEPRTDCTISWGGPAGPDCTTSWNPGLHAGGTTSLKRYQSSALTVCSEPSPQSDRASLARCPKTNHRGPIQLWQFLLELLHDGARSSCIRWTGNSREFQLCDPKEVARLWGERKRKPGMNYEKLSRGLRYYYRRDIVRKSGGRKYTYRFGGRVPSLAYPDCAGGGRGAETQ
Procedure, shortened: as §1

[8] = molecular target: T5, ELF3 (Homo sapiens, UniProt P78545 1-371); settings: protein: recombinant; tags: N-terminal GST; dsDNA, one strand shown
T5 sequence: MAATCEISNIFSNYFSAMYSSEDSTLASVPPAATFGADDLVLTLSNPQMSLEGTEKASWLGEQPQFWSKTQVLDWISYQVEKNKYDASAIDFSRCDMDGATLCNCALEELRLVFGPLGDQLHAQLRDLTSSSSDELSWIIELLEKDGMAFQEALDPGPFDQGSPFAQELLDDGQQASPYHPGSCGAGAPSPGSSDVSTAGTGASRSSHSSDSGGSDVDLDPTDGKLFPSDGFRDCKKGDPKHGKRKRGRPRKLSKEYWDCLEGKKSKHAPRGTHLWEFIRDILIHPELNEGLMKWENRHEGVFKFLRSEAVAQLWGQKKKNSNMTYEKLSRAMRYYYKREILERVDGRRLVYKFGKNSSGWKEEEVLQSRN
Procedure, shortened: as §1

[9] = molecular target: CRX (Homo sapiens, UniProt O43186 1-299); settings: protein: recombinant; tags: N-terminal GST; dsDNA, one strand shown
CRX, sequence (O43186 whole entry): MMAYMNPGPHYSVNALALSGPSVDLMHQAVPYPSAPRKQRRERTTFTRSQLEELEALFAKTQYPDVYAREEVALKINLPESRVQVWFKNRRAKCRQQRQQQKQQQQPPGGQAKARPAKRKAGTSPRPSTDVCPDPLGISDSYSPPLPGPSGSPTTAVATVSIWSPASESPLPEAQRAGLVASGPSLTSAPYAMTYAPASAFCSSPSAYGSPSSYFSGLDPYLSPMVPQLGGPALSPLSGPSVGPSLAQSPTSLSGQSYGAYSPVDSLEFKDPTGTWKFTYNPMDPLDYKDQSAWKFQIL
Procedure, shortened: as §1

[10] = molecular target: ETV1 (Homo sapiens, UniProt P50549 1-477); settings: protein: recombinant; tags: N-terminal GST; dsDNA, one strand shown
ETV1, sequence (P50549 whole entry): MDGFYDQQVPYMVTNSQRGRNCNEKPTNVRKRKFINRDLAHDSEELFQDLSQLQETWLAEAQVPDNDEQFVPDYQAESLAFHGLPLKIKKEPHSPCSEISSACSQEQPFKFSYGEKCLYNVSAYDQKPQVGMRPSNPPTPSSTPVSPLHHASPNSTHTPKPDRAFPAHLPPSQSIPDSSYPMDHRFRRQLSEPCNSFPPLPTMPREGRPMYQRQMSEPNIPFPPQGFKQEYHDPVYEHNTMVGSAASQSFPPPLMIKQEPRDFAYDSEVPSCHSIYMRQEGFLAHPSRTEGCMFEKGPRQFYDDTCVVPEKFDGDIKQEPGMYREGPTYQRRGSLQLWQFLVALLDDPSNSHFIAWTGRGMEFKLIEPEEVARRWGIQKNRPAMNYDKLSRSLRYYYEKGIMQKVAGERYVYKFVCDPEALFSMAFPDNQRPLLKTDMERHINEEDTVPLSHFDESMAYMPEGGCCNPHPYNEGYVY
Procedure, shortened: as §1

[11] = molecular target: T6, ERF (Homo sapiens, UniProt P50548 1-548); settings: protein: recombinant; tags: N-terminal GST; dsDNA, one strand shown
T6 sequence: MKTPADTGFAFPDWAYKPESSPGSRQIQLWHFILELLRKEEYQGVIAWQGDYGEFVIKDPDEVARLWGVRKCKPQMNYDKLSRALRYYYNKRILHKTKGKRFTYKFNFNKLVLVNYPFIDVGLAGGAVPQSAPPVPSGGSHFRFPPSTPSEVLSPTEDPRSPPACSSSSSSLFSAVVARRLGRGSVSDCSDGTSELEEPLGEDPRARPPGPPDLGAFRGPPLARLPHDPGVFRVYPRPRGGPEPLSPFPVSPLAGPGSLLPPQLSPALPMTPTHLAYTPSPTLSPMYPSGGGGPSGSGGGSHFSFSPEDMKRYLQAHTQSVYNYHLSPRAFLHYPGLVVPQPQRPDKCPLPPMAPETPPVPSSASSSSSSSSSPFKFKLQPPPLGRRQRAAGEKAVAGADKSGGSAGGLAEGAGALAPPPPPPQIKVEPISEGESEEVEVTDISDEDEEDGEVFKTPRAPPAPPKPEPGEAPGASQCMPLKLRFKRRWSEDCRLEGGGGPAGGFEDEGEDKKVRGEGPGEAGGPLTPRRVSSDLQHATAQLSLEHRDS
Procedure, shortened: as §1

[12] = molecular target: T7, ETV3L (Homo sapiens, UniProt Q6ZN32 1-361); settings: protein: recombinant; tags: N-terminal GST; dsDNA, one strand shown
T7 sequence: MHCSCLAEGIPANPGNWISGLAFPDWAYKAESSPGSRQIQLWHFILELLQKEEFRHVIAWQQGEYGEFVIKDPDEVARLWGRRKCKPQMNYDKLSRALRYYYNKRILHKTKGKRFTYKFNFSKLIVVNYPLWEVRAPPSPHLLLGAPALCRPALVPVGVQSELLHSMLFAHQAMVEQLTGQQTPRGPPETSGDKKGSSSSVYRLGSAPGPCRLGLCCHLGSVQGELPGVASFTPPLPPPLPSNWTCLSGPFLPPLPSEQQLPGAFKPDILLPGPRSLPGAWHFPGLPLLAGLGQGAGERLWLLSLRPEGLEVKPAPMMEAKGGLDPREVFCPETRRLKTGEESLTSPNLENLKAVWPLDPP
Procedure, shortened: as §1

[13] = molecular target: T8, ETS2 (Homo sapiens, UniProt P15036 1-469); settings: protein: recombinant; tags: N-terminal GST; dsDNA, one strand shown
T8 sequence: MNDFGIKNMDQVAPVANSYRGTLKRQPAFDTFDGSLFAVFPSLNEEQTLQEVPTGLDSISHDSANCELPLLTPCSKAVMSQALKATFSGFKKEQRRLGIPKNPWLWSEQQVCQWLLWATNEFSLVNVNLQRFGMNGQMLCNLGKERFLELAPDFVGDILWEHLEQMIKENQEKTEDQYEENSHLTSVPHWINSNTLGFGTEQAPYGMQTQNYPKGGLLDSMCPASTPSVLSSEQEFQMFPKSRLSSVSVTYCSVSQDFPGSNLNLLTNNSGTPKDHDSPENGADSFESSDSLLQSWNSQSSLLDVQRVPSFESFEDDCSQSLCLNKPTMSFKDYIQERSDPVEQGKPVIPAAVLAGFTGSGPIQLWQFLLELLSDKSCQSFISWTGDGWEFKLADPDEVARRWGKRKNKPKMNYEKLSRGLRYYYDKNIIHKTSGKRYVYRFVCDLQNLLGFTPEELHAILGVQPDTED
Procedure, shortened: as §1

[14] = molecular target: T9, SPDEF (Homo sapiens, UniProt O95238 1-335); settings: protein: recombinant; tags: N-terminal GST; dsDNA, one strand shown
T9 sequence: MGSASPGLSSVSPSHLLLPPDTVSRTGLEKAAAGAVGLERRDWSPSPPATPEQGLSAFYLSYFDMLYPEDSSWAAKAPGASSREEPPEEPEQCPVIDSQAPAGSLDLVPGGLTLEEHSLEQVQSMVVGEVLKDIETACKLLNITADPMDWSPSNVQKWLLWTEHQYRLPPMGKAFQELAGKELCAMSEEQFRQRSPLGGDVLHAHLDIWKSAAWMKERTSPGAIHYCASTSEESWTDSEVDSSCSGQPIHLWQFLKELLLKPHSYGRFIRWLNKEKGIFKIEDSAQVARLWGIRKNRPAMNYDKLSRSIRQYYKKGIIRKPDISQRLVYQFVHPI
Procedure, shortened: as §1

[15] = molecular target: T10, ETV7 (Homo sapiens, UniProt Q9Y603 1-341); settings: protein: recombinant; tags: N-terminal GST; dsDNA, one strand shown
T10 sequence: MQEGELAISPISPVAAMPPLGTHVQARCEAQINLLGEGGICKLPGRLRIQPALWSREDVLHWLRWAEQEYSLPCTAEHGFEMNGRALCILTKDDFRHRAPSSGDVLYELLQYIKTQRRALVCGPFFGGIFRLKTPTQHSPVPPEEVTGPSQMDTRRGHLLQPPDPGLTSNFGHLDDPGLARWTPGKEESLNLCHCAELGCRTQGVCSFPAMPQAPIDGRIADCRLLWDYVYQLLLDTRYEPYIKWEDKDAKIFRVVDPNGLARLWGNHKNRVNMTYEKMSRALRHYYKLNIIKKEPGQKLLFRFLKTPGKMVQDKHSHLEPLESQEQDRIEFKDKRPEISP
Procedure, shortened: as §1

[16] = molecular target: T11, ELF5 (Homo sapiens, UniProt Q9UKW6-2 1-255); settings: protein: recombinant; tags: N-terminal GST; dsDNA, one strand shown
T11 sequence: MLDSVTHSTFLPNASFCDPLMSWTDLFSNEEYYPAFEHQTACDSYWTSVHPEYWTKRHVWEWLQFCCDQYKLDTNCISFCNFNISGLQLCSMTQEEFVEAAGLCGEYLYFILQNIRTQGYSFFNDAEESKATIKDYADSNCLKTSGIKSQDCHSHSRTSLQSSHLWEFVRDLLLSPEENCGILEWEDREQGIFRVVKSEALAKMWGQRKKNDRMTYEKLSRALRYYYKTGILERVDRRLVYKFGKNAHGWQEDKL
Procedure, shortened: as §1

[17] = molecular target: T12, ETV3 (Homo sapiens, UniProt P41162-2 1-143); settings: protein: recombinant; tags: N-terminal GST; dsDNA, one strand shown
T12 sequence: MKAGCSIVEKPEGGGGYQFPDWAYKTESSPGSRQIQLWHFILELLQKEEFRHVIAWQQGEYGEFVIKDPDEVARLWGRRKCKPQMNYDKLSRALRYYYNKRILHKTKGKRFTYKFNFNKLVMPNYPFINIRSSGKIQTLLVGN
Procedure, shortened: as §1

[18] = molecular target: ETV6 (Homo sapiens, UniProt P41212 1-452); settings: protein: recombinant; tags: N-terminal GST; dsDNA, one strand shown
ETV6, sequence (P41212 whole entry): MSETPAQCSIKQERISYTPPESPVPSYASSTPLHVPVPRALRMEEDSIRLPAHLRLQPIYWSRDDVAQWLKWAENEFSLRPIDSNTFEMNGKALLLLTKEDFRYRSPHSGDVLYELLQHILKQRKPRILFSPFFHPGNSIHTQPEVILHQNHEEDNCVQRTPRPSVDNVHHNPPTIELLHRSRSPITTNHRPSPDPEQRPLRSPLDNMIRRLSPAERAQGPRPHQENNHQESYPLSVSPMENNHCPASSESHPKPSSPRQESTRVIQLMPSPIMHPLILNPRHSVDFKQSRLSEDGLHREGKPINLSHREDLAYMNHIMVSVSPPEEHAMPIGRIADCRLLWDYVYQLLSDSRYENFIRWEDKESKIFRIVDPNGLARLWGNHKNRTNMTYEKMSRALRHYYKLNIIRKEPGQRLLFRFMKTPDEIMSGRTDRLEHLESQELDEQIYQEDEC
Procedure, shortened: as §1

Q: For AACTTA, which binding signal [1] is on record?
A: 1.2 fold enrichment (6-mer frequency, TF over GST control)

Q: And the binding signal [2]?
A: 1.23 fold enrichment (6-mer frequency, TF over GST control)

Q: What about the binding signal [3] of the same sequence?
A: 1.41 fold enrichment (6-mer frequency, TF over GST control)

Q: And the binding signal [4]?
A: 1.27 fold enrichment (6-mer frequency, TF over GST control)

Q: What about the binding signal [5] of the same sequence?
A: 1.19 fold enrichment (6-mer frequency, TF over GST control)

Q: What about the binding signal [6] of the same sequence?
A: 1.22 fold enrichment (6-mer frequency, TF over GST control)

Q: And the binding signal [7]?
A: 1.08 fold enrichment (6-mer frequency, TF over GST control)

Q: And the binding signal [8]?
A: 1.12 fold enrichment (6-mer frequency, TF over GST control)

Q: What about the binding signal [9] of the same sequence?
A: 1.72 fold enrichment (6-mer frequency, TF over GST control)

Q: And the binding signal [10]?
A: 1.22 fold enrichment (6-mer frequency, TF over GST control)

Q: What about the binding signal [11] of the same sequence?
A: 1.29 fold enrichment (6-mer frequency, TF over GST control)

Q: And the binding signal [12]?
A: 1.14 fold enrichment (6-mer frequency, TF over GST control)

Q: What about the binding signal [13] of the same sequence?
A: 1.22 fold enrichment (6-mer frequency, TF over GST control)

Q: What about the binding signal [14] of the same sequence?
A: 1.16 fold enrichment (6-mer frequency, TF over GST control)

Q: And the binding signal [15]?
A: 1.14 fold enrichment (6-mer frequency, TF over GST control)

Q: And the binding signal [16]?
A: 1.25 fold enrichment (6-mer frequency, TF over GST control)

Q: And the binding signal [17]?
A: 1.14 fold enrichment (6-mer frequency, TF over GST control)

Q: And the binding signal [18]?
A: 1.32 fold enrichment (6-mer frequency, TF over GST control)
